# Laboratory results: PubChem BioAssay AID1851 (National Center for Advancing Translational Sciences (NCATS), 2009)
# Where “and” joins values, the source holds several entries; their conditions need not be identical. Identical values can stand only once. Out of some 16,000 compounds screened, about 5,700 (36%) were called active. Another 24% or so got no clear call; they are omitted. This is one part of the list. Unmarked numbers belong to inactive results. Calls follow the shape of the dose curve; as a rule, active = well fitted curve in the direction sought with a large enough effect; inconclusive = small, poorly fitted or top-dose-only effect, or effect the other way; inactive = no such curve, though single readings can be large or run the other way.
# Target: Cytochrome P450 1A2 (Homo sapiens) (UniProt P05177)
# Experiment: Cytochrome panel assay with activity outcomes
# Conditions: recombinant CYP, pro-luciferin dealkylation, luminescence, p450-cyp1a2; series mostly up to 57.1 µM
# % is scaled to controls: 0 for no effect and ±100 for the full control effect.
# Chain of Cytochrome P450 1A2 (Homo sapiens) (P05177 whole entry, looked up): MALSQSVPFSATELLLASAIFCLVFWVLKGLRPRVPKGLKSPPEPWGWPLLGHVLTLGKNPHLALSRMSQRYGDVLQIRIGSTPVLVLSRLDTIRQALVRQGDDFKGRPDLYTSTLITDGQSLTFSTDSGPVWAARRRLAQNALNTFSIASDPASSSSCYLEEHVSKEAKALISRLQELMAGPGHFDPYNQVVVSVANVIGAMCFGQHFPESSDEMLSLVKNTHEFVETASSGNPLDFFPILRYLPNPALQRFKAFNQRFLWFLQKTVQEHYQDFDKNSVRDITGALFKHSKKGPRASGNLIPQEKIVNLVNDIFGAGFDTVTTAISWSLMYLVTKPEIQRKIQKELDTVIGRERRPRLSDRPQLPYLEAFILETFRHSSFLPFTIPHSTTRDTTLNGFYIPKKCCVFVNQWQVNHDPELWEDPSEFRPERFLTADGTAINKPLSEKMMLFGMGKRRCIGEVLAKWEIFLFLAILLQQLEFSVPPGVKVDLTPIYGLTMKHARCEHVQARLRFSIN
SMILES,AC50,"activity, negative = inhibition"
C#CCCCO/N=C1/C[C@@H](O)[C@@H](O)[C@@H]2[C@@H]3C(=O)N(CC)C(=O)[C@H]3CC[C@H]12,,-27.8% [at 11.4 µM]
COC(=O)c1ccc(C(=O)OC)c(NC(=S)N2CCN(c3ccccc3)CC2)c1,4.47 µM (active),
O=C(O)[C@@H](O)[C@@H](O)[C@H](O)[C@H](O)CO,,-5.55% [at 2.29 µM]
Cc1ccc(NC(=S)Nc2ccc(Br)cc2)cc1,3.55 µM (active),
CN(C)c1ccc(-c2cc(Nc3ccc(F)cc3)ncn2)cc1,0.398 µM (active),
CCN(CCO)Cc1csc2cccc(Br)c12,11.2 µM (active),
O=C(NCc1cccnc1)/C(=C/c1ccc(-c2cccc(Cl)c2)o1)S(=O)(=O)c1ccccc1,25.1 µM (active),
Fc1cccc(C2NC(=S)NC3=C2N2CCC3CC2)c1 (stereo not given),inactive,
O=c1c(Cl)c(N2CCN(S(=O)(=O)c3ccc(F)cc3)CC2)cnn1-c1cccc(Cl)c1,inactive,
CCc1cccc(C)c1NC(=O)CSc1nc2ccc(N3C(=O)c4ccccc4C3=O)cc2s1,inactive,
CN=c1nc(-c2ccccc2)n(-c2ccccc2)s1,5.01 µM (active),
O=c1c(-c2ccc(O)cc2)coc2cc(O)cc(O)c12,5.01 µM (active),
O=C(Nc1cccc(C(F)(F)F)c1)c1ccc(Cn2cc(Br)cn2)o1,2 µM (active),
CC(C)OP(=O)(OC(C)C)C(NC(=O)c1ccc(Br)cc1)c1ccccc1 (stereo not given),inactive,
CCCSc1nnc2n(N)c(=O)c3ccccc3n12,4.47 µM (active),
Cc1cc(C(C)(C)C)c(O)c(C)c1CC1=NCCN1,inactive,
O=S(=O)(NCCNC/C=C\c1ccc(Br)cc1)c1cccc2cnccc12,2 µM (active),
COC(=O)c1sccc1NC(=O)CSc1cc(Cl)ccc1Cl,2.51 µM (active),
C=CCn1cc(/C=N\NC(=O)c2cc3c(ccc4ccccc43)o2)c2ccccc21,1 µM (active),
Cc1cc(N2C(=O)C(O)=C(C(=O)c3ccco3)C2c2ccc(O)cc2)no1 (stereo not given),inactive,
Cc1c(C=NCCOCc2ccccc2)cnn1C,17.8 µM (active),
CCN(CC)C(=O)CSc1nc(O)cc(=O)n1CC,inactive,
CCN1C(=O)C(O)(C2COC(C)(C)CC2=O)c2ccccc21 (stereo not given),inactive,
O=C(O)Cc1ccc2c(c1)N(S(=O)(=O)c1cccc(C(F)(F)F)c1)CC(C(=O)O)O2 (stereo not given),inactive,

SMILES,AC50,"activity, negative = inhibition"
CCCC(=O)Nc1c(C)n[nH]c1C,inactive,
Cc1ccnc(N)c1,inactive,
Cc1ccc(NC(=S)N2CCN(C(=O)C3CCCO3)CC2)c(C)c1 (stereo not given),inactive,
CC(C)C12CN3CC(C(C)C)(CN(C1)C3c1ccco1)C2=O (stereo not given),inactive,
CCCNC(=O)OC[C@@H]1O[C@H](CCO/N=C\c2ccc(C(=O)N3[C@H](c4ccc(C)cc4)[C@@H](C)CC[C@H]3C(=O)OC)cc2)C=C[C@@H]1Oc1ccc(OC)cc1,,-5.52% [at 11.4 µM]
CN(C)c1ccc(-c2ccc3ncnc(-n4ccnc4)c3c2)cc1,0.316 µM (active),
O=C1C[C@@H](O)[C@@H](O)[C@H]2[C@@H]3C(=O)N(c4cccc(Oc5ccccc5)c4)C(=O)[C@@H]3CC[C@H]12,,0.387% [at 11.4 µM] and -5.49% [at 11.4 µM]
CC(=O)OC[C@@H]1O[C@@H](O/N=C2/C[C@@H](O)[C@@H](O)[C@@H]3[C@@H]4C(=O)N(Cc5ccc6c(c5)OCO6)C(=O)[C@H]4CC[C@@H]23)[C@H](OC(C)=O)[C@H](OC(C)=O)[C@@H]1OC(C)=O,,-15% [at 11.4 µM]
CC1=CC(=O)c2ccccc2C1=O,0.158 µM (active),
CC(C)=CCC/C(C)=C/CO/N=C1/[C@H]2O[C@@H]2[C@@H](O)[C@H]2[C@H]1CCn1c(=O)n(-c3ccccc3)c(=O)n12,,3.05% [at 11.4 µM]
CN(C)c1ccc(-c2nc(NC3CCNCC3)c3ccccc3n2)cc1,15.8 µM (active),
CS(=O)(=O)c1ccc([C@H](O)[C@H](CO)NC(=O)C(Cl)Cl)cc1,inactive,
COc1ccc2c(c1)OC1=C(C(=O)CCC1)C2C1=C(O)CCCC1=O (stereo not given),7.08 µM (active),
O=c1c(-c2ccc(Cl)cc2)nc2cnc(N3CCOCC3)nc2n1C[C@H]1CCCO1,2 µM (active),
CN(C)c1ncc2ncc(=O)n(Cc3cccs3)c2n1,1.58 µM (active),
COc1ccc(O[C@H]2C=C[C@@H](c3ccccc3)O[C@@H]2CO/N=C(\C)CCN2CCCc3nc(C)c(C)cc32)cc1,,-4.49% [at 11.4 µM]
CCON=C1C(C)(C)C(C)(C)C(C)(C)C1(C)C,,-12% [at 11.4 µM]
C=CCSc1nnc(NC(=O)COc2ccc3ccccc3c2)s1,inactive,
CC(=O)Nc1ccc(-c2cc(-c3ccc(NC(C)=O)cc3)nc(-c3ccccc3)n2)cc1,inactive,
CC(C)CN(CC(C)C)S(=O)(=O)N1CCC(C(=O)NCc2ccc(F)cc2)CC1,inactive,
COc1ccc(C[C@@H]2c3cc(OC)c(OC)cc3CC[N@+]2(C)CCC(=O)OCCCCCOC(=O)CC[N@@+]2(C)CCc3cc(OC)c(OC)cc3[C@H]2Cc2ccc(OC)c(OC)c2)cc1OC,,0.265% [at 25.6 µM]
CN(C)c1ncc2nc(-c3ccc(Cl)cc3)c(=O)n(C)c2n1,1.58 µM (active),
OCCN1CCOCCOCCN(CCO)CCN(CCO)CC1,inactive,
C=CCN=C1CC(C)(C)CC(=O)/C1=C(\O)c1ccccc1,inactive,

SMILES,AC50,"activity, negative = inhibition"
O=C(OC(C(=O)NC1CCCC1)c1ccncc1)C1=Cc2ccccc2OC1 (stereo not given),11.2 µM (active),
COCC(=O)N(C)c1nnc(-c2ccc([N+](=O)[O-])cc2)s1,3.16 µM (active),
Cc1ccc(C)n1NC(=O)c1ccccc1,inactive,
Cc1cccc(C)c1OC[C@H](C)N,2.51 µM (active) and 398 nM (active),
C=CCn1c(NCc2ccccc2)nc2ccccc21,10 µM (active),
CC(=O)C[C@H](O)[C@@H](NC(=O)OC(C)(C)C)C(C)C,,0.505% [at 11.4 µM]
CS(=O)(=O)Nc1cccc(-c2ccc3ncnc(NCc4cccs4)c3c2)c1,0.0794 µM (active),
Cc1cc(OCCNCCO)cc(C)c1Cl,2 µM (active),
COc1cccc(N(C(=O)Cn2nnc(-c3ccc(C)cc3)n2)C(C(=O)NC(C)(C)C)c2c[nH]c3ccccc23)c1 (stereo not given),inactive,
COc1cc(C)c(Br)cc1S(=O)(=O)NCc1ccccc1,10 µM (active),
CC(C)CCn1nnnc1C(c1ccc(F)cc1)N1CCN(C(=O)c2ccco2)CC1 (stereo not given),inactive,
N[C@@H](CS(=O)O)C(=O)O,inactive,
O=C(/C=C/c1ccc2c(c1)OCO2)NCCSCc1cccc(Cl)c1,4.47 µM (active),
CCn1c(C)nc2c1C(=O)c1ccccc1C2=O,0.447 µM (active),
N#C/C(=C(/O)CN1CCCCC1)c1nc(-c2ccc(Cl)cc2)cs1,6.31 µM (active),
OC[C@@H]1NC[C@@H](O)[C@H]1O,inactive,
Cn1c(=O)c2[nH]c(CS(=O)(=O)Cc3nc4c([nH]3)c(=O)n(C)c(=O)n4C)nc2n(C)c1=O,,-21.1% [at 2.29 µM]
CCOC(=O)C(NC(C)=O)C(=O)O (stereo not given),inactive,
O=C1CSc2ccc(C(=O)NCCC3=CCCCC3)cc2N1,3.16 µM (active),
CC1CCCC(n2c(=S)[nH]c3ccccc3c2=O)C1C (stereo not given),7.08 µM (active),
CN(C)CC[C@H](c1ccc(Br)cc1)c1ccccn1,inactive,
CN1CCCC[C@@H]1CCN1c2ccccc2Sc2ccc(S(C)=O)cc21 (stereo not given in full),inactive,
O=C(NCCCCc1ccccc1)C1CC(c2ccccc2[N+](=O)[O-])=NO1 (stereo not given),2.24 µM (active),
COc1ccccc1CNc1ncncc1-c1cccnc1,0.794 µM (active),

SMILES,AC50,"activity, negative = inhibition"
CCCCNC(=O)CSc1nc2cc(OC)c(OC)cc2c(=O)n1Cc1ccc(OC)cc1,inactive,
CCCCCC(=O)N1CCCC(c2nc(-c3ccc(OC)cc3)no2)C1 (stereo not given),3.16 µM (active),
CC1(C)S[C@@H]2[C@H](NC(=O)C(N)c3ccccc3)C(=O)N2[C@H]1C(=O)O (stereo not given in full),,-0.0503% [at 25.6 µM]
O=C(Nc1ccc(Cl)cc1)OCCn1nnnc1C(c1ccccc1Cl)N1CCOCC1 (stereo not given),15.8 µM (active),
COc1cccc(/C=N/n2nnc3c(cnn3-c3ccccc3)c2=O)c1,inactive,
O=C(O)/C=C\[C@H](O)c1ccc(Cl)cc1,inactive,
CCc1cc2c(nc1CC)CCN(CC/C(C)=N/O[C@@H](C)c1cc(-c3c(C)cc(C)cc3C)no1)C2,,-8.6% [at 11.4 µM]
O=C(NC1CCCC1)C1CC(c2ccc(F)cc2)=NO1 (stereo not given),15.8 µM (active),
CCOC(=O)N/N=C1/C[C@@H](O)[C@@H](O)[C@@H]2[C@@H]3C(=O)N([C@@H](C)c4ccccc4)C(=O)[C@H]3CC[C@H]12,,7.27% [at 11.4 µM]
C=CCNc1nc(-c2ccc(Cl)cc2)cs1,2.24 µM (active),
Cc1ccc(N=Nc2ccc(N)cc2C)c(S(N)(=O)=O)c1,0.501 µM (active),
c1ccc2c(c1)ncn2-c1ccc(-c2ccnc(-c3ccncc3)n2)cc1,0.316 µM (active),
COc1ccc2[nH]cc(CCNc3cc(-c4ccccc4OC)ncn3)c2c1,1.58 µM (active),
COc1ccc(-c2nnn(Cc3nc(N)nc(N4CCOCC4)n3)n2)cc1OC,inactive,
CC1=CC=CN2CC(O)CN=C12 (stereo not given),inactive,
CC(C)[C@@H]1NC(=O)[C@H](CCCCN)NC(=O)[C@H](Cc2c[nH]c3ccccc23)NC(=O)[C@H](Cc2ccc(O)cc2)NC(=O)[C@H](C)N(C)C(=O)[C@H](Cc2ccccc2)NC1=O,inactive,
C[C@H](CN(C)C)C(=O)c1ccccc1C(=O)O,,-5.91% [at 11.4 µM]
O=C(c1ccccc1NS(=O)(=O)c1cccc([N+](=O)[O-])c1)N1CCOCC1,inactive,
CC(C)[C@@H](OCc1ccccc1)[C@H](C)/C=N\OC[C@@H](O)[C@@H]1O[C@@H]2OC(C)(C)O[C@@H]2[C@H]1O,,-0.825% [at 11.4 µM]
O=C(c1ccco1)N1CCC2(CC1)CCN(c1ccccc1)CC2,inactive,
O=C(O)CCCCCCCC(=O)O,inactive,
N#Cc1c(N2CCN(C(=O)c3ccccc3Cl)CC2)nc(-c2ccccc2)c2c1CCCC2,inactive,
CCCC[C@@H]1CN2[C@H](c3ccc(Br)cc3)[C@@H](C)CC[C@H]2C(=O)O1,,-6.09% [at 11.4 µM]
